Data as given in the supplement of paper PMC10849652.
The full data set covers some 7,900 targets. This sample favours those with a hit. About 0.6% of all pairs of compound and target were hits.

Tests used:
Assay in all cases: log2 fold change, soluble protein after heating vs DMSO (PISA); higher = thermal stabilisation; K562 cells, 10 uM, 30 min; active = over 0.2 and 3.5 SD of the protein, either way, in both replicates (recomputed)
rosiglitazone = compound: CN(CCOC1=CC=C(C=C1)C[C@H]2C(=O)NC(=O)S2)C3=CC=CC=N3 (racemic) [rosiglitazone]
How it was run: (§1)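 Thermal stability values are relative to control samples and come from duplicates. They are expressed as log2 fold changes. For measurement, K562 cells (2×10^6 cells/mL) received 10 μM compound for 30 min, and aliquots were heated for 3 min over 48°C-58°C, pooled, and extracted at 4°C in PBS with 0.5% NP-40. Soluble protein, the supernatant after 21,000xg for 90 min, was quantified by TMTpro 16plex LC-MS/MS with equalised channel sums.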

[1] = compound: CC[C@@H]1C(=O)N(C)c2cnc(Nc3ccc(C(=O)NC4CCN(C)CC4)cc3OC)nc2N1C1CCCC1
How it was run: as §1

[2] = compound: CC[C@H](C)N1C=C(C2=C(C=C(C=C21)C3=CN=C(C=C3)N4CCNCC4)C(=O)NCC5=C(C=C(NC5=O)C)C)C
How it was run: as §1

[3] = compound: CCn1c(C(=O)N(C2CC2)C2CC2)cc2c3c(ncn3C)c(Nc3cc(C)n(C)n3)nc21
How it was run: as §1

[4] = compound: CCn1cc(-c2ccnc3[nH]c(-c4cccc(CN(C)C)c4)cc23)c(-c2ccc(NC(=O)N(C)C)cc2)n1
How it was run: as §1

[5] = compound: CN(C)CC(=O)Nc1ccc2[nH]c(=O)c3ccccc3c2c1
How it was run: as §1

[6] = compound: CN1C2=C(C3=C1C(=O)N(N=C3)CC4=CC(=CC=C4)N)SC(=C2)S(=O)C
How it was run: as §1

[7] = compound: CN1CCC(CNc2ccc3ncc(-c4cccc(OC(F)(F)F)c4)n3n2)CC1
How it was run: as §1

saracatinib = compound: CN1CCN(CCOc2cc(OC3CCOCC3)c3c(Nc4c(Cl)ccc5c4OCO5)ncnc3c2)CC1 [saracatinib]
How it was run: as §1

sotrastaurin = compound: CN1CCN(c2nc(C3=C(c4c[nH]c5ccccc45)C(=O)NC3=O)c3ccccc3n2)CC1 [sotrastaurin]
How it was run: as §1

alvocidib = compound: CN1CC[C@H](c2c(O)cc(O)c3c(=O)cc(-c4ccccc4Cl)oc23)[C@H](O)C1 [alvocidib]
How it was run: as §1

Tubastatin A = compound: CN1CCc2c(c3ccccc3n2Cc2ccc(C(=O)NO)cc2)C1 [Tubastatin A]
How it was run: as §1

[8] = compound: CNC(=O)C1=CC=CC=C1NC2=NC(=NC=C2Cl)NC3=C(C=C(C=C3)N4CCOCC4)OC
How it was run: as §1

defactinib = compound: CNC(=O)c1ccc(Nc2ncc(C(F)(F)F)c(NCc3nccnc3N(C)S(C)(=O)=O)n2)cc1 [defactinib]
How it was run: as §1

rucaparib = compound: CNCc1ccc(-c2[nH]c3cc(F)cc4c3c2CCNC4=O)cc1 [rucaparib]
How it was run: as §1

[9] = compound: CNc1nc(-c2ccc3c(N)n[nH]c3c2)cc(N2C[C@@H](C(=O)NC3CCCCC3)CC[C@H]2C)n1
How it was run: as §1

encorafenib = compound: COC(=O)N[C@@H](C)CNc1nccc(-c2cn(C(C)C)nc2-c2cc(Cl)cc(NS(C)(=O)=O)c2F)n1 [encorafenib]
How it was run: as §1

[10] = compound: COC(=O)[C@H](CCSC)NC(=O)C1=C(C=C(C=C1)NC[C@H](CS)N)C2=CC=CC=C2
How it was run: as §1

volasertib = compound: CC[C@@H]1C(=O)N(C)c2cnc(Nc3ccc(C(=O)N[C@H]4CC[C@H](N5CCN(CC6CC6)CC5)CC4)cc3OC)nc2N1C(C)C [volasertib]
How it was run: as §1

epoxomicin = compound: CC[C@H](C)[C@@H](C(=O)N[C@@H]([C@@H](C)O)C(=O)N[C@@H](CC(C)C)C(=O)[C@]1(CO1)C)NC(=O)[C@H]([C@@H](C)CC)N(C)C(=O)C [epoxomicin]
How it was run: as §1

Measured: log2 fold change

ATP6V0A1 (UniProt Q93050)
UniProt Q93050, sequence (Q93050 whole entry, looked up): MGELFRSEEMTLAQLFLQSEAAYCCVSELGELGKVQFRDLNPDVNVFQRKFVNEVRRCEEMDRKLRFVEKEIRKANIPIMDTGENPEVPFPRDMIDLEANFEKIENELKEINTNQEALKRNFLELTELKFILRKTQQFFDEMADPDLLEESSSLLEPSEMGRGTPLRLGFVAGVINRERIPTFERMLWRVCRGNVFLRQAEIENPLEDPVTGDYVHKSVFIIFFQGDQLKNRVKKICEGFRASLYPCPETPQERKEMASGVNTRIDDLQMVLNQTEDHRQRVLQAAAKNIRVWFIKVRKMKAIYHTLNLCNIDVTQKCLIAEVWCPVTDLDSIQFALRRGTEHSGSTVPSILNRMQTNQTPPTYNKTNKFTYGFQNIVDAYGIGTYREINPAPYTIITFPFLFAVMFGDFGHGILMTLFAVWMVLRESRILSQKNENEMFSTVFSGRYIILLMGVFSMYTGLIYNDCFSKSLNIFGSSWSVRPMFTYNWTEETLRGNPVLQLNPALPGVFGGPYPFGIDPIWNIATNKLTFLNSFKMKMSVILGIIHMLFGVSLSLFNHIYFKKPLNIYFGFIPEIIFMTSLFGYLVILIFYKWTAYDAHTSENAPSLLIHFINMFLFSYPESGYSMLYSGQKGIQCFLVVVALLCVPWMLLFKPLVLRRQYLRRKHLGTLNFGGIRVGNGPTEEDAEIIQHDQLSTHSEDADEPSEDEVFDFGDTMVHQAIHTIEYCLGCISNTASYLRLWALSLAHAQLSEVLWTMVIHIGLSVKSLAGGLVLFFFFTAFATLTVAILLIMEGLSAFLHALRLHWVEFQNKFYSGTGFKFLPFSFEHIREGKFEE
inactive: rosiglitazone -0.082

ADAMTS5 (UniProt Q9UNA0)
UniProt Q9UNA0, sequence (Q9UNA0 whole entry, looked up): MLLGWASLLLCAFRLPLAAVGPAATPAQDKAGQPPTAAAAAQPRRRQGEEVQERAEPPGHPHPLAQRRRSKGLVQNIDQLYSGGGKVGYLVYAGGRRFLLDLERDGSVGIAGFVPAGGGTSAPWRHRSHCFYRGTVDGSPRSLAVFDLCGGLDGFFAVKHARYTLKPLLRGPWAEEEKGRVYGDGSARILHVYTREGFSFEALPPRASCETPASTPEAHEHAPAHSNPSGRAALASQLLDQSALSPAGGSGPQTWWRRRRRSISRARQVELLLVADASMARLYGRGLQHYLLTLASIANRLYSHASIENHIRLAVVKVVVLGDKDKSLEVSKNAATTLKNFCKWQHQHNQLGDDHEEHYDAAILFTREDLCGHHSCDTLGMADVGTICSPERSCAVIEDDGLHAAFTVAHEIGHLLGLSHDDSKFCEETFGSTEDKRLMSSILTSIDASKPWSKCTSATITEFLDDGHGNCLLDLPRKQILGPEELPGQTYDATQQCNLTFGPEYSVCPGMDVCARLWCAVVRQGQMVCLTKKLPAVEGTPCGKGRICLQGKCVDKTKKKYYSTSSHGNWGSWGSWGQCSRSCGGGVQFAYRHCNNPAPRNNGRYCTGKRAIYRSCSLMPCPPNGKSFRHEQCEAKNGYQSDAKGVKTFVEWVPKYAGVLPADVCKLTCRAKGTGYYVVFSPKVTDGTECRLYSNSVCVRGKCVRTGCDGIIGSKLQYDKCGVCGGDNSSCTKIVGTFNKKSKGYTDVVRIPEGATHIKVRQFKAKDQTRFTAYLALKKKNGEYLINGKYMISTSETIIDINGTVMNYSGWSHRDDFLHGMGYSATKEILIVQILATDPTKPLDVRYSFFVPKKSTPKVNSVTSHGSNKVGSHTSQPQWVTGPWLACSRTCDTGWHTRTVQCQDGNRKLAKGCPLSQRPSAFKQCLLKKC
inactive: [1] 0.011 | [2] -0.211 | [3] -0.092 | [4] -0.16 | [5] 0.045 | rosiglitazone -0.035 | [6] -0.018 | [7] -0.039 | saracatinib -0.107 | sotrastaurin -0.004 | alvocidib 0.007 | Tubastatin A 0.222 | [8] -0.13 | defactinib -0.021 | rucaparib -0.04 | [9] -0.048 | encorafenib -0.136 | [10] 0.028

ADPRH (UniProt P54922)
UniProt P54922, sequence (P54922 whole entry, looked up): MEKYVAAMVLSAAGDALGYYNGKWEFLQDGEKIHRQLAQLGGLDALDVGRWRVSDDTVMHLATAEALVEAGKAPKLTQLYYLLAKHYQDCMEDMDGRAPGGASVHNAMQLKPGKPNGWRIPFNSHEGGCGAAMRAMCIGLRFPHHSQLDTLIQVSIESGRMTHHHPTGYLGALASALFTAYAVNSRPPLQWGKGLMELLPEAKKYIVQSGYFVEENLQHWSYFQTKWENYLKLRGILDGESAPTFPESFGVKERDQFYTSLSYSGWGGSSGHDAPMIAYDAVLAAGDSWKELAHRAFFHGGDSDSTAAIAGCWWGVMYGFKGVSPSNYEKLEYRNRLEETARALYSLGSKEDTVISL
inactive: volasertib 0.108 | [2] 0.036 | epoxomicin -0.04 | [3] -0.067 | [4] 0.097 | [5] 0.1 | rosiglitazone 0.141 | [7] -0.313 | sotrastaurin -0.067 | Tubastatin A 0.213 | [8] -0.011 | defactinib -0.076 | [10] 0.028

ADD3 isoform 2 (UniProt Q9UEY8)
UniProt Q9UEY8, sequence (Q9UEY8 whole entry, looked up): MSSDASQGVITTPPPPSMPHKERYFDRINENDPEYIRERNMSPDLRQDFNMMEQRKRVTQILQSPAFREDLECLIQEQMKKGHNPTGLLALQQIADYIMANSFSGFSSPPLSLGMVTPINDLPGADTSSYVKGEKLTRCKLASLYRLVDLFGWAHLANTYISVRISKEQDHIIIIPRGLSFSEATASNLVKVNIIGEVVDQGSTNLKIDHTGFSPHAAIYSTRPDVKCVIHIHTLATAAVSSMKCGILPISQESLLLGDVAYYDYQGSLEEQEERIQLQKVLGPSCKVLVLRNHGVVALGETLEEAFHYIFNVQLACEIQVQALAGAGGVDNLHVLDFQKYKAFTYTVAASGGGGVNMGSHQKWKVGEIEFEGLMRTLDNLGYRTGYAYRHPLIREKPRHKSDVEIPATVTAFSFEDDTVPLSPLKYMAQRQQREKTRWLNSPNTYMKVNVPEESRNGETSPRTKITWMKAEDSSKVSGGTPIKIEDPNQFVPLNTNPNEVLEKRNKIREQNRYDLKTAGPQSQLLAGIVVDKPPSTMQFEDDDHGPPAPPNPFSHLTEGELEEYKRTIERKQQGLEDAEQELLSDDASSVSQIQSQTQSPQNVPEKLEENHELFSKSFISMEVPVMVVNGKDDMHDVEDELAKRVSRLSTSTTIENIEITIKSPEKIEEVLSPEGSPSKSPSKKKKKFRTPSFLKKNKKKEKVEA
inactive: [1] 0.021 | volasertib -0.037 | epoxomicin -0.022 | [4] 0.066 | [5] 0.036 | [6] -0.093 | [7] -0.128 | saracatinib -0.112 | sotrastaurin 0.014 | alvocidib -0.166 | Tubastatin A 0.058 | defactinib -0.025 | rucaparib -0.036 | [9] -0.172 | encorafenib -0.166 | [10] -0.025
